Test results from PubChem BioAssay.
The source made the active and inactive calls.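 The calls were made as follows, unless noted: active = normalized viability below 100% at a tested concentration; inactive = the rest.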

Experiments:
[1] = sensitizers of A549 cells to miR-34 induction, primary screen, imaging, A549 dox-inducible miR-34, nuclei and caspase counts (AID 1347080;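 active = compounds whose cell count with miR-34 switched on is under 0.7 times the count with it off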); settings: A549 miR-34 inducible, Hoechst nuclei count, 48 h
[2] = survival rescue of mitochondrial mutant cells in low glucose, primary screen, MELAS cybrids, Rieske KO mouse fibroblasts, CellTiter-Glo (AID 1508586;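 active = mean z-score across replicates of 1.96 or higher in either the MELAS or the Rieske mutant cell line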;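 also: z relative to plate mean and SD of compound and empty wells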)
[3] = ovarian cancer cell viability with rucaparib, profiling panel, oncology-focused library, rucaparib conditional (AID 1508598); settings: patient-derived ovarian cancer cells, CellTiter-Glo viability, 144 h, stronger effect = lower value
[4] = stronger effect = lower value, cell number ratio, induced over uninduced
[5] = measured here: relative caspase fold change +Dox/-Dox
[6] = measured here: total cells with miR-34 induction, stronger effect = lower value
[7] = measured here: total cells without miR-34 induction
[8] = MELAS cybrid survival, CellTiter-Glo 48 h, stronger effect = higher value
[9] = Rieske KO mouse fibroblast survival, CellTiter-Glo 72 h
[10] = at 0.000305 µM, OCI-C5x cells, with rucaparib 10 µM, 100% = cells with rucaparib alone
[11] = at 0.000305 µM, OCI-C5x cells, without rucaparib
[12] = at 0.000305 µM, OCI-P5x cells, with rucaparib 20 µM, 100% = cells with rucaparib alone
[13] = at 0.000305 µM, OCI-P5x cells, without rucaparib
[14] = at 0.00122 µM, OCI-C5x cells, with rucaparib 10 µM, 100% = cells with rucaparib alone
[15] = at 0.00122 µM, OCI-C5x cells, without rucaparib
[16] = at 0.00122 µM, OCI-P5x cells, with rucaparib 20 µM, 100% = cells with rucaparib alone
[17] = at 0.00122 µM, OCI-P5x cells, without rucaparib
[18] = at 0.00488 µM, OCI-C5x cells, with rucaparib 10 µM, 100% = cells with rucaparib alone
[19] = at 0.00488 µM, OCI-C5x cells, without rucaparib
[20] = at 0.00488 µM, OCI-P5x cells, with rucaparib 20 µM, 100% = cells with rucaparib alone
[21] = at 0.00488 µM, OCI-P5x cells, without rucaparib
[22] = at 0.0195 µM, OCI-C5x cells, with rucaparib 10 µM, 100% = cells with rucaparib alone
[23] = at 0.0195 µM, OCI-C5x cells, without rucaparib
[24] = at 0.0195 µM, OCI-P5x cells, with rucaparib 20 µM, 100% = cells with rucaparib alone
[25] = at 0.0195 µM, OCI-P5x cells, without rucaparib
[26] = at 0.0781 µM, OCI-C5x cells, with rucaparib 10 µM, 100% = cells with rucaparib alone
[27] = at 0.0781 µM, OCI-C5x cells, without rucaparib
[28] = at 0.0781 µM, OCI-P5x cells, with rucaparib 20 µM, 100% = cells with rucaparib alone
[29] = at 0.0781 µM, OCI-P5x cells, without rucaparib
[30] = at 0.313 µM, OCI-C5x cells, with rucaparib 10 µM, 100% = cells with rucaparib alone
[31] = at 0.313 µM, OCI-C5x cells, without rucaparib
[32] = at 0.313 µM, OCI-P5x cells, with rucaparib 20 µM, 100% = cells with rucaparib alone
[33] = at 0.313 µM, OCI-P5x cells, without rucaparib
[34] = at 1.25 µM, OCI-C5x cells, with rucaparib 10 µM, 100% = cells with rucaparib alone
[35] = at 1.25 µM, OCI-C5x cells, without rucaparib
[36] = at 1.25 µM, OCI-P5x cells, with rucaparib 20 µM, 100% = cells with rucaparib alone
[37] = at 1.25 µM, OCI-P5x cells, without rucaparib
[38] = at 5 µM, OCI-C5x cells, with rucaparib 10 µM, 100% = cells with rucaparib alone
[39] = at 5 µM, OCI-C5x cells, without rucaparib
[40] = at 5 µM, OCI-P5x cells, with rucaparib 20 µM, 100% = cells with rucaparib alone
[41] = at 5 µM, OCI-P5x cells, without rucaparib

CC(=O)O[C@@]1(C(C)=O)CC[C@H]2[C@@H]3C=C(C)C4=CC(=O)CC[C@]4(C)[C@@H]3CC[C@@]21C
0.339: z-score [2, 9]
6160: cell count [1, 6]
inactive: fold change [1, 4] 0.871 | z-score [2, 8] -0.515 | viability [3, 11] 104% | viability [3, 13] 104% | viability [3, 14] 107% | viability [3, 17] 100% | viability [3, 18] 102% | viability [3, 19] 101% | viability [3, 22] 100% | viability [3, 28] 100% | viability [3, 29] 100% | viability [3, 30] 116% | viability [3, 34] 116% | viability [3, 38] 111%
active: viability [3, 10] 94.9% | viability [3, 12] 96.4% | viability [3, 15] 97.6% | viability [3, 16] 99.8% | viability [3, 20] 99.9% | viability [3, 21] 96.3% | viability [3, 23] 99.3% | viability [3, 24] 96.9% | viability [3, 25] 93.1% | viability [3, 26] 98.1% | viability [3, 27] 94.7% | viability [3, 31] 90.3% | viability [3, 32] 92.2% | viability [3, 33] 89.7% | viability [3, 35] 92.1% | viability [3, 36] 89.9% | viability [3, 37] 82.2% | viability [3, 39] 93.9% | viability [3, 40] 84.5% | viability [3, 41] 82.1%
0.828: fold change [1, 5]
7070: cell count [1, 7]

C=CS(=O)(=O)NC1CCN(C(=O)CNc2cc(I)c(Cl)cc2OC)CC1
inactive: fold change [1, 4] 1.09 | z-score [2, 8] 0.491 | viability [3, 10] 129% | viability [3, 11] 112% | viability [3, 13] 100% | viability [3, 14] 117% | viability [3, 15] 106% | viability [3, 16] 108% | viability [3, 17] 101% | viability [3, 18] 110% | viability [3, 19] 116% | viability [3, 20] 103% | viability [3, 21] 102% | viability [3, 22] 117% | viability [3, 23] 102% | viability [3, 24] 101% | viability [3, 26] 121% | viability [3, 27] 107% | viability [3, 28] 107% | viability [3, 30] 119% | viability [3, 34] 111% | viability [3, 35] 106% | viability [3, 38] 117% | viability [3, 39] 105%
0.391: fold change [1, 5]
4400: cell count [1, 6]
1.48: z-score [2, 9]
4020: cell count [1, 7]
active: viability [3, 12] 97.3% | viability [3, 25] 96.9% | viability [3, 29] 90.5% | viability [3, 31] 93.3% | viability [3, 32] 93.4% | viability [3, 33] 95.6% | viability [3, 36] 96.2% | viability [3, 37] 84.8% | viability [3, 40] 90.8% | viability [3, 41] 86%
